Measurements taken from PubChem BioAssay AID2229 (National Center for Advancing Translational Sciences (NCATS), 2010).
The source made the active and inactive calls.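 How the source made its calls: active means a thermal shift above zero, meaning the compound raised the protein's melting temperature; inactive means the rest.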

Target: Luciferin 4-monooxygenase (Photinus pyralis) (UniProt P08659)
Test: Thermal Shift Assay for Inhibitors of FLuc (Firefly Luciferase, Photinus pyralis) in Absence of ATP
Conditions: purified FLuc, SYPRO Orange thermal shift, no ATP; at 200 µM; active compounds read high
Description: Firefly (Photinus pyralis) luciferase (FLuc) is widely used as a reporter in biological assays. […] In order to determine if FLuc thermal stabilization parallels inhibitor potency, a fluorescence-based thermal denaturation assay was developed in this present study. An environmentally sensitive fluorescence dye, SYPRO Orange (Invitrogen, presently Life Technologies) was utilized to monitor the fluorescence change as a function of temperature. The dye preferentially binds to the hydrophobic regions of the protein, and its high signal-to-noise ratio, large Stokes shift and high excitation wavelength make it ideal for thermal shift application. In this assay, the melting temperature (Tm) (the inflection point of the protein melt transition) was assessed for each sample tested. Differences in the Tm between controls and compound-containing samples were determined (the thermal shift or delta Tm), and compounds were ranked by the degree of their thermal shift at the top concentration (200 uM). […] FLuc catalyzes light production in bioluminescent organisms. The reaction requires luciferin, ATP and O2 as substrate, and it includes the formation of a luciferyl-AMP intermediate and the subsequent production of light, AMP, oxyluciferin and CO2. In this study, PTC124 and analogues were evaluated for their potential to stabilize FLuc in the absence and presence of ATP. This particular BioAssay is in the absence of ATP. See related BioAssay "Thermal Shift Assay for Inhibitors of FLuc (Firefly Luciferase, Photinus pyralis) in the Presence of ATP" See [6] for more details on this assay and related studies. Welch, et al. PTC124 targets genetic disorders caused by nonsense mutations. Nature 447 (2007) 87-91. D.S. Auld, N. Thorne, W.F. Maguire, and J. Inglese, Mechanism of PTC124 activity in cell-based luciferase assays of nonsense codon suppression. […]
Assay Protocol: 1.8 uM FLuc was tested in Tris-acetate buffer (pH 7.6) or phosphate buffer saline (pH 7.4). […] Fluorescence intensity changes (Ex 490/Em 575 nm) were monitored with a charge-coupled device (CCD) camera. […]

Luciferin 4-monooxygenase (Photinus pyralis), sequence (P08659 whole entry, looked up): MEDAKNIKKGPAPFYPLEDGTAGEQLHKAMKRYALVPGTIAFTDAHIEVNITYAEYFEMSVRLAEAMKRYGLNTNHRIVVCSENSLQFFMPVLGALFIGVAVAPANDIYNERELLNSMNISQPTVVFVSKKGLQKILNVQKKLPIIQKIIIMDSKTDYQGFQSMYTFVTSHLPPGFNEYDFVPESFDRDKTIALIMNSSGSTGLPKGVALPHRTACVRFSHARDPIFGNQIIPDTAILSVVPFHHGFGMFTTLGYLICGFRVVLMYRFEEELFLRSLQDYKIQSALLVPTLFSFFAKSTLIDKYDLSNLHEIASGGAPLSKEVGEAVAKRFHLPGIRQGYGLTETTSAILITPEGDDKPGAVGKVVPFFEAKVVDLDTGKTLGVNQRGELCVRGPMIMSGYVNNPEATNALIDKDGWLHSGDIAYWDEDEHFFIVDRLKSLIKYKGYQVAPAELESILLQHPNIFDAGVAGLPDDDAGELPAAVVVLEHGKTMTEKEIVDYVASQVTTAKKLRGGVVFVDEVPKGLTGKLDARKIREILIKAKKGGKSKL

Thermal shift (delta Tm), active:
NC(=O)c1cccc(-c2noc(-c3ccccc3F)n2)c1 2.84 °C
O=C(O)c1ccc(-c2noc(-c3ccccc3F)n2)cc1 5.87 °C
Nc1ncnc2c1ncn2[C@@H]1O[C@H](COP(=O)(O)OC(=O)c2cccc(-c3noc(-c4ccccc4F)n3)c2)[C@@H](O)[C@H]1O 28.3 °C
